Pf growth 96h: P. falciparum growth inhibition at 96 hour, primary screen for plastid delayed-death inhibitors; P. falciparum luciferase reporter growth, 96 h; Potency, µM (top dose mostly 28.7 µM), most hits filed as inhibitors; actives 6.9% (n = 320,000); AID 504834
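Infected RBCs, 2% Hct / 0.05% parasitemia final; luciferase-reporter P. falciparum; cpd 96 h, 37 C, 5% CO2; luciferase detection reagent; luminescence.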
Shiga toxin inh: Shiga toxin inhibition; Vero cells, Shiga toxin protein synthesis inhibition reporter; inhibition, % at 38.7 µM; actives 9.2% (n = 290,000); in the data active means inhibition mostly above about 28%, no sharp cut-off; inactive means mostly below about 43%
NS1 inh: blocks influenza NS1 protein function; actives 0.4% (n = 270,000); AID 2326; Potency, µM (doses to about 46.1 µM); calls by dose curve; further: actives are rising curves; nearly all actives have a fitted effect of over 50% in size
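Compounds were scored for reversing the slow growth caused by influenza A NS1 in S. cerevisiae, measured by optical density at 600 nm. Assay medium contained 2% galactose at pH 6.0; NS1-free yeast of the same strain were the positive control.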
CHX counter: counter-screen for Shiga toxin inhibitors: cycloheximide protein synthesis inhibition; actives 12% (n = 300,000); max response, %; AID 2314; cell reporter, cycloheximide protein synthesis inhibition counterscreen; in the data active means max response mostly above about 13%, no sharp cut-off; inactive means mostly below about 14%; further: read at 38.3 µM for the half of the compounds with a filed dose
Pf growth 48h: inhibits P. falciparum growth in the first generation, 48 h. Potency, µM (titrated, usually from 28.7 µM), hits mostly inhibitors. AID 504832. P. falciparum luciferase growth in erythrocytes, 48 h. actives 5.9% (n = 310,000)
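Compounds are pin-transferred into medium, infected erythrocytes (2% hematocrit, 0.1% parasitemia final) are added, and plates sit one parasite generation at 37 C in 5% CO2. Detection reagent is then added and luminescence measured.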
SARS PLpro yeast: SARS-CoV PLP inhibition in yeast; actives 0.19% (n = 330,000); AID 485353; S. cerevisiae expressing SARS-CoV PLpro, growth rescue; Potency, µM (series often up to 32.9 µM), most hits filed as activators; calls by dose curve; further: nearly all actives have a fitted effect of over 55% in size
Numbers stand for hits; – = inactive; ? = inconclusive; · = no result given; [ ] = dose if it differs, or a comment. Only some compounds are listed: those with a hit (about 21% of all), similar ones and a draw of the others. Unless noted, the call rests on the fitted dose curve; in most records, active means well fitted inhibition curve with a large enough effect; inconclusive means small, poorly fitted or top-dose-only effect, or another doubt; inactive means no such curve, though single readings can be large or run the other way.

SMILES	Pf growth 96h	Shiga toxin inh	NS1 inh	CHX counter	Pf growth 48h	SARS PLpro yeast
CC(C)(C)OC(=O)N1CCC(c2c(C(=O)NC3CC3)cnn2-c2ccc(Cl)cc2)CC1	–	–	–	–	?	–
c1ccc(COC2CCCN(Cc3nc(-c4cccs4)no3)C2)nc1 (stereo not given)	–	–	–	–	–	–
O=C(Nc1ccc(Cl)cn1)c1ccc2ccccc2n1	?	–	–	–	–	–
COc1ccc(NC(=O)c2cc(-c3cc(C)ccc3O)n[nH]2)cc1Cl	?	–	–	–	2.08µM	–
CCC(C(=O)OCn1nnc2ccccc2c1=O)c1ccccc1 (stereo not given)	–	–	·	–	–	–
C=CCN1C=CC(=CC=C(C#N)C#N)C=C1	–	74	–	21	–	–
NNC(=S)Nc1cccc(-c2n[nH]c(=S)o2)c1	–	–	–	–	–	–
N#CC1(NC(=O)COC(=O)/C=C/c2ccc3ccccc3n2)CCCCC1	?	–	–	–	–	–
CCC(=O)N1CCN(c2ccc(NC(=S)NC(=O)COc3ccccc3)cc2)CC1	14.7µM	–	–	–	–	–
Cc1cc(/C=N/NC(=O)CC#N)c(C)n1-c1ccc([N+](=O)[O-])cc1	?	–	–	–	–	–
NC(=O)CSc1nnc(COc2ccccc2)n1C1CCCCC1	–	–	–	–	–	–
C/C(Cn1nnc([N+](=O)[O-])n1)=N\NC(=O)c1ccc(O)cc1	?	61.9	–	22.9	?	–
COc1ccc(OC)c(C(c2nnnn2C2CCCC2)N2CCN(c3ccccc3F)CC2)c1 (stereo not given)	?	–	–	–	4.1µM	–
CCC(=O)Oc1ccc(C(=O)Nc2ccc3c(c2)OCO3)cc1	–	107.5	–	46.4	–	–
CCC1Oc2ccccc2N(CC(=O)NCCc2ccc(OC)c(OC)c2)C1=O (stereo not given)	3.3µM	–	–	–	?	–
Cc1nc(SCc2ccc(Cl)c(Cl)c2)n[nH]1	?	–	–	16	–	–
CC(=O)c1c(C)[nH]c(C(=O)COC(=O)c2ccc(C)s2)c1C	·	·	·	·	·	–
CCC(=O)N1CCc2cc(S(=O)(=O)N3CCN(c4ccccc4Cl)CC3)ccc21	?	–	–	–	?	?
COCCn1c(C)cc(C(=O)CSc2ccc(NC(C)=O)cc2)c1C	–	105	–	47	–	–
CCN(CC)S(=O)(=O)c1ccc(N2CCOCC2)c(NC(=O)COc2ccccc2)c1	?	–	–	–	9.28µM	–
CN(C)C=C1C(=O)c2ccccc2C1=O	·	65	–[9.22 µM]	27	–	–
N#Cc1c(SCC(=O)Nc2ccccc2)nsc1SCC(=O)Nc1ccccc1	–	–	–	–	–	–
CCN1CCN(Cc2ccc(NC(=O)c3ccc(C)c(NC(=O)c4ccno4)c3)cc2C(F)(F)F)CC1	?	–	–	–	?	–
Cc1ccc(OCc2cc(C(=O)N(C)Cc3nccn3C)no2)cc1C	?	–	–	–	–	–
O=C(O)/C(=C/c1ccco1)NC(=O)c1ccc(Br)o1	13.1µM	–	–	–	?	–
SMILES	Pf growth 96h	Shiga toxin inh	NS1 inh	CHX counter	Pf growth 48h	SARS PLpro yeast
CCOc1ccc(NC(=O)c2ccc(NC(=O)CSc3nc4ccccc4c(=O)[nH]3)cc2)cc1	–	–	·	–	–	–
O=C(O)C1C2C=CC(C2)C1C(=O)Nc1ccc(C(=O)N2CCCCC2)cc1 (stereo not given)	·	–	–	–	–	–
COc1ccc(C2Nc3ccccc3C(=O)N2c2ccc(C)cc2)cc1COc1ccccn1 (stereo not given)	–	–	–	37	–	–
Cc1cccc(C(=O)NCC(=O)N2CC(=O)Nc3ccccc32)c1	–	–	·	–	–	–
Cc1ccnc(NC(=O)c2ccc(N3C(=O)CCC3=O)cc2)c1	–	49	–	45	–	–
Cc1ccc(C(=O)NCc2ccc3c(c2)OCO3)cc1	?	–	–	13	–	–
O=C(O)c1ccc(N=Nc2c(O)[nH]c3ccc(Br)cc23)cc1	5.22µM	110.8	–	55.6	?	–
CC(Sc1nnc(-c2ccco2)n1C)C(=O)N1C(C)CCCC1C (stereo not given)	–	–	–	–	?	?
Cc1ccc(NC(=O)c2ccc3nsnc3c2)c(Cl)c1	?	105.4	–	58.5	–	–
CCCCN(CCCC)CC(O)CN(c1cc([N+](=O)[O-])ccc1OC)S(=O)(=O)c1ccccc1 (stereo not given)	?	–	–	–	13.1µM	–
CN(Cc1ccccc1)C(=O)COc1ccccc1Cl	–	–	–	–	–	–
CCOC(=O)c1cnc2ccc(C(=O)OC)cc2c1NCCc1ccc(OC)c(OC)c1	–	–	–	–	10.4µM	–
CCOC(=O)Cc1ccc(NCc2ccc(Cl)cc2)cc1	?	–	·	–	–	–
CCOC(=O)c1nn(-c2ccc(Cl)cc2)cc1O	–	101.2	–	56.0	–	–
CSCC[C@H](NC(=O)[C@@H]1Cc2ccccc2CN1)C(=O)Nc1cccc(C)c1	–	–	–	–	–	–
